Data: PubChem BioAssay AID1347088 (National Center for Advancing Translational Sciences (NCATS), 2019)
Results filed as inconclusive are left out. Where a call stands in place of a potency, no number is given. Active and inactive are the calls of the source. Calls come from the whole dose curve.

Assay: qHTS for Inhibitors of the Functional Ribonucleoprotein Complex (vRNP) of Lymphocytic Choriomeningitis Arenaviruses (LCMV): Viability assay - Alamar blue signal for LCMV Confirmatory Screen
Conditions: LCMV vRNP confirmatory screen cells; series mostly up to 53.9 µM

Compound	Potency	viability change, negative = toxic
O=C(Nc1ccc([N+](=O)[O-])cc1Cl)c1cc(Cl)ccc1O	3.43 µM (active)	
CC[C@@H](C(=O)O)[C@@H]1O[C@@H]([C@@H](C)[C@H](O)[C@H](C)C(=O)[C@H](CC)[C@H]2O[C@]3(C=C[C@@H](O)[C@]4(CC[C@@](C)([C@H]5CC[C@](O)(CC)[C@H](C)O5)O4)O3)[C@H](C)C[C@@H]2C)[C@@H](C)C[C@@H]1C	4.44 µM (active)	
CCC(C)c1nccnc1OC (stereo not given)	inactive	
CCC[C@H](N[C@@H](C)C(=O)N1[C@@H]2CCCC[C@H]2C[C@H]1C(=O)O)C(=O)OCC	inactive	
CCN(CC)C(=O)N[C@@H]1C=C2c3cccc4[nH]cc(c34)C[C@@H]2N(C)C1	inactive	
O=c1[nH]c2ccccc2n1C1CCN(CCCC(c2ccc(F)cc2)c2ccc(F)cc2)CC1	inactive	
FC(F)(F)c1ccc(C=Cc2nc(COc3ccc(CCCCn4ccnn4)cc3)co2)cc1	inactive	
CNCCCC1c2ccccc2C=Cc2ccccc21	27.3 µM (active)	
CCn1c(-c2nonc2N)nc2cnc(Oc3cccc(NC(=O)c4ccc(OCCN5CCOCC5)cc4)c3)cc21	24.3 µM (active)	
O=c1ccc2ccc(O)c(O)c2o1	inactive	
CC(O)(P(=O)(O)O)P(=O)(O)O	inactive	
CC12C(=O)OC(=O)C1(C)C1CCC2O1 (stereo not given)	8.63 µM (active)	
CC(C)=CCC/C(C)=C/CC/C(C)=C/CC[C@]1(C)CCc2c(C)c(O)c(C)c(C)c2O1		-1.54% [at 6 µM] (inactive)
CCCCCN=C(N)N/N=C/c1c[nH]c2ccc(OC)cc12	9.68 µM (active)	
N#CC(=C(\N)Sc1ccccc1N)/C(C#N)=C(/N)Sc1ccccc1N	inactive	
CC(=O)[C@H]1CC[C@H]2[C@@H]3CCC4=CC(=O)CC[C@]4(C)[C@H]3CC[C@]12C	inactive	
COc1cc2c(cc1OC)CC(=O)N(CCCN(C)C[C@H]1Cc3cc(OC)c(OC)cc31)CC2	inactive	
O=C1Cc2cc(CCN3CCN(c4nsc5ccccc45)CC3)c(Cl)cc2N1	inactive	
CCCCC[C@H](O)/C=C/C=C/C/C=C\CCCC(=O)O		-17.3% [at 0.666 µM] (inactive)
COc1ccc(Cc2nccc3cc(OC)c(OC)cc23)cc1OC	inactive	
NC(=O)N/N=C/c1ccc([N+](=O)[O-])o1	inactive	
Cc1cc2c(C(C)C)c(O)c(O)c(C=O)c2c(O)c1-c1c(C)cc2c(C(C)C)c(O)c(O)c(C=O)c2c1O	27.3 µM (active)	
O=C(Nc1ccc(Cl)c(Cl)c1)C1CC1	inactive	
CCC(c1ccc(O)cc1)C(CC)c1ccc(O)cc1 (stereo not given)	inactive	
CC1OC(=O)[C@@H](C(C)C)NC(=O)C(C(C)C)OC(=O)[C@H](C(C)C)NC(=O)C(C)OC(=O)[C@@H](C(C)C)NC(=O)C(C(C)C)OC(=O)[C@H](C(C)C)NC(=O)C(C)OC(=O)[C@@H](C(C)C)NC(=O)C(C(C)C)OC(=O)[C@H](C(C)C)NC1=O (stereo not given in full)	0.611 µM (active)	
